Assay results reported in the supplement of paper PMC6555819.

How the values were obtained:
Test in all cases: PBM binding z-score (relative to random genomic background probes); higher = stronger binding; sequences stand for … in GC…GCGATTGACAGCGTAGAATGAAGG
[1] = tested on: RARb homodimer (NR concentration 270 nM)
In short: (§1)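 Custom Agilent 4×180K protein-binding microarrays carried double-stranded probes. Their 34-nt variable regions held direct-repeat seeds, single-nucleotide variants, half-site ablations and random human genomic background sequences. Arrays were incubated 1 h with ligand-free nuclear receptor dimers in PBS pH 7.4, 2% milk, 0.02% Triton X-100, 1 mM DTT, 0.2 mg/mL BSA and 0.4 mg/ml salmon testes DNA. Antibodies against each partner (one per run) detected binding, and scanned fluorescence was regression-normalized. Binding z-scores use random background probes as reference.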

[2] = tested on: RARg:RXRa (NR concentration 270 nM, RXRa partner concentration 90 nM)
In short: as §1

[3] = tested on: RARg homodimer (NR concentration 270 nM)
In short: as §1

[4] = tested on: RXRa DBDmut IVT, anti-RXR (DBD mutation: RXRa K156A/R161A, NR concentration 90 nM)
In short: as §1

[5] = tested on: RXRa homodimer (NR concentration 180 nM)
In short: as §1

[6] = tested on: THRa:RXRa (NR concentration 90 nM, RXRa partner concentration 90 nM)
In short: as §1

[7] = tested on: THRa homodimer (NR concentration 90 nM)
In short: as §1

[8] = tested on: VDR homodimer (NR concentration 270 nM)
In short: as §1

| Sequence | PBM binding z-score [1] | PBM binding z-score [2] | PBM binding z-score [3] | PBM binding z-score [4] | PBM binding z-score [5] | PBM binding z-score [6] | PBM binding z-score [7] | PBM binding z-score [8] |
| --- | --- | --- | --- | --- | --- | --- | --- | --- |
| ATATGTAGGTTAGGGTCATTCTGAAAGTAGGGAA | 3.35 | 3.61 | 2.78 | 2.79 | 4.88 | 4.05 | 3.12 | 3.77 |
| CCGAGTAGGTTACGAGGGGGCTTTCAGTGCGAAT | 0.961 | 1.85 | 1.36 | 0.879 | 1.08 | 2.33 | 0.299 | 0.538 |
| TATACTGGGTCAAAGGCCAGAGTACGAATGTCGA | 2.9 | 3.96 | 3.88 | 0.958 | 3.99 | 2.24 | 0.212 | 1.37 |
| ATATATAGGTTAGGGTCATTCAGAAAGTAGGGAA | 3.6 | 4.24 | 3.75 | 2.67 | 5.33 | 4.11 | 3.76 | 3.95 |
| CTTTGTAGGTTAAGGGGGTCATTCAGTTTGAAAG | 3.99 | 5.28 | 4.16 | 2.79 | 6.08 | 3.97 | 2.08 | 5.68 |
| CTATGTTGGTTAAGGGGGTCATTCAGTTTGAAAG | 3.86 | 4.63 | 3.46 | 2.63 | 5.18 | 3.75 | 3.17 | 6.63 |
| CGAACTAGGTCAAAGGACTGTGAAAGGCGACGTA | 2.43 | 3.69 | 4.11 | 1.71 | 2.93 | 2.19 | -0.114 | -0.0761 |
